{
  "source": "PubChem BioAssay (EPA / NIEHS)",
  "note": "Active and inactive are the calls of the source. The calls were made as follows: active = hit-call score of the fitted dose curve at least 0.9, where 1 is the maximum; inactive = score below 0.9.",
  "data": [
    {"experiment": "CEETOX_H295R_CORTISOL: CeeTox H295R High-throughput Steroidogenesis Assay for Cortisol (AID 2283438);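 also: cortisol secreted into medium quantified by LC-MS/MS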", "conditions": "actives raise or lower the signal", "description": "CEETOX_H295R is a cell-based, multiplexed-readout assay that uses H295R, a human adrenal gland cell line, with measurements taken at 48 hours after chemical dosing in a 96-well plate.CEETOX_H295R_CORTISOL is one of 23 assay component(s) measured or calculated from the CEETOX_H295R assay. It is designed to make measurements of hormone induction, a form of inducible reporter, as detected with absorbance signals by HPLC-MS-MS technology.Data from the assay component CEETOX_H295R_CORTISOL was analyzed into 1 assay endpoint. This assay endpoint, CEETOX_H295R_CORTISOL, was analyzed with bidirectional fitting relative to DMSO as the negative control and baseline of activity. Using a type of inducible reporter, gain or loss-of-signal activity using HPLC-MS-MS was used to understand synthesis of Cortisol in H295R cell line at 48hr of chemical exposure. To generalize the intended target to other relatable targets, this assay endpoint is annotated to the steroid hormone intended target family, where the subfamily is glucocorticoids.\nCell culture and media preparation procedures were conducted in accordance with OECD Test No. 456 guidelines, with minor modifications. H295R cells (ATCC CRL-2128) were expanded for 5 passages and frozen in batches in liquid nitrogen. Prior to the steroidogenesis assay, H295R cells were thawed and passed at least 4 times. The maximum passage was 10. Cells were maintained in a 1:1 mixture of DMEM/F12 supplemented with 5ml/L ITS+ Premix (BD Bioscience) and 12.5 ml/L Nu-Serum (BD Bioscience). After seeding cells into 96-well plates at 50-60% confluency, cells were allowed to adhere overnight. Prior to chemical testing, culture medium was replaced with 175 uL medium containing 10 uM forskolin to stimulate steroidogenesis for 48 hours. Following prestimulation, forskolin medium was replaced with medium containing test chemical solubilized in DMSO (ensuring a final concentration of 0.1% DMSO). Test chemicals were incubated for 48 hours, then the medium was removed and split into 2 vials containing approximately 75uL each, and stored at -80 C prior to hormone analysis. For steroid quantification, media samples were shipped to OpAns, LLC (Durham, NC) on dry ice, and samples were thawed to room temperature prior to liquid-liquid extraction. Steroid hormones were extracted from media samples using methyl tertbutyl ether (MTBE). An extra derivatization with dansyl chloride was included for estrogen (estrone and estradiol) detection only. Steroid hormones were separated by HPLC, eluted using a reverse phase C18 gradient with electrospray positive ionization, followed by quantification by tandem mass spectrometry (MS/MS). Data were acquired on a MassHunter Workstation Acquisition version B03.01 (Agilent Technologies, Inc.) and processed using MassHunter Quantitative Analysis for QQQ. Accuracy was determined for each hormone analyte from 3 standards to determine upper and lower limits of quantification (ULOQ and LLOQ, respectively) using a 7-point standard curve. Precision and accuracy of the extraction and quantification methods were calculated as the percent relative standard deviation (%RSD) of the spiked standards and percent spiked standard recovered, respectively. The goal was to achieve 100% accuracy (i.e., recover all spiked-in standard at quantification with minimal loss during run time) and good precision (i.e., have %RSD <15% to ensure reproducibility). Test medium was removed following chemical exposure, and cell viability was evaluated in the same wells by MTT. MTT procedures were as follows: after removal of test medium, 500 uL of 0.5 mg/ml of 3-[4,5-dimethylthiazol-2-y]2,5-diphenyltetrazoliumbromide solution was added to the cells. Following a 4-hour incubation at 37 C and 5% CO2 to allow formazan-crystal formation, the MTT solution was removed and blue formazan salt crystals were solubilized using 500uL anhydrous isopropanol with shaking for 20 minutes. […]", "values": [
      {"smiles": "O=[N+]([O-])/N=C1\\NCCN1Cc1ccc(Cl)nc1", "outcome": "inactive"},
      {"smiles": "C[C@H]1[C@H](c2ccc(Cl)cc2)SC(=O)N1C(=O)NC1CCCCC1", "outcome": "inactive"},
      {"smiles": "N#Cc1c(Cl)c(Cl)c(Cl)c(C#N)c1Cl", "outcome": "inactive"},
      {"smiles": "CC[C@H](C)[C@H]1O[C@]2(C=C[C@@H]1C)C[C@@H]1C[C@@H](C/C=C(\\C)[C@@H](O[C@H]3C[C@H](OC)[C@@H](O[C@H]4C[C@H](OC)[C@@H](O)[C@H](C)O4)[C@H](C)O3)[C@@H](C)/C=C/C=C3\\CO[C@@H]4[C@H](O)C(C)=C[C@@H](C(=O)O1)[C@]34O)O2", "note": "(tested in a mixture with another compound)", "outcome": "inactive"},
      {"smiles": "CCCN(CCOc1c(Cl)cc(Cl)cc1Cl)C(=O)n1ccnc1", "AC50": "0.355 µM (active)"},
      {"smiles": "O=[N+]([O-])c1c(Cl)c(Cl)c(Cl)c(Cl)c1Cl", "outcome": "inactive"},
      {"smiles": "O=C(NC(=O)c1c(F)cccc1F)Nc1ccc(OC(F)(F)C(F)OC(F)(F)F)c(Cl)c1", "note": "(configuration not stated)", "outcome": "inactive"},
      {"smiles": "O=C(O)COc1ccc(Cl)cc1Cl", "outcome": "inactive"},
      {"smiles": "COc1nn(CSP(=S)(OC)OC)c(=O)s1", "outcome": "inactive"},
      {"smiles": "CCC(C)(C)C(=O)OC1=C(c2ccc(Cl)cc2Cl)C(=O)OC12CCCCC2", "outcome": "inactive"},
      {"smiles": "CCN(CC)C(=O)SCc1ccc(Cl)cc1", "outcome": "inactive"},
      {"smiles": "CC(C)N(C(=O)COc1nnc(C(F)(F)F)s1)c1ccc(F)cc1", "outcome": "inactive"},
      {"smiles": "Oc1cc(Cl)ccc1Oc1ccc(Cl)cc1Cl", "outcome": "inactive"},
      {"smiles": "CC1(C)C(C=C(Cl)Cl)C1C(=O)OC(C#N)c1ccc(F)c(Oc2ccccc2)c1", "note": "(configuration not stated)", "outcome": "inactive"},
      {"smiles": "COP(=S)(OC)Oc1ccc(SC)c(C)c1", "outcome": "inactive"},
      {"smiles": "C#CCN1C(=O)COc2cc(F)c(N3C(=O)C4=C(CCCC4)C3=O)cc21", "outcome": "inactive"},
      {"smiles": "CNC(=O)Oc1ccccc1OC(C)C", "outcome": "inactive"},
      {"smiles": "CC(C)(C)C(O)/C(=C\\c1ccc(Cl)cc1Cl)n1cncn1", "note": "(configuration not stated)", "outcome": "inactive"},
      {"smiles": "Oc1ccc(Cl)cc1Cc1ccccc1", "outcome": "inactive"},
      {"smiles": "CCc1ccc(C(=O)NN(C(=O)c2cc(C)cc(C)c2)C(C)(C)C)cc1", "outcome": "inactive"},
      {"smiles": "CCC(C)Nc1c([N+](=O)[O-])cc(C(C)(C)C)cc1[N+](=O)[O-]", "note": "(configuration not stated)", "AC50": "78.1 µM (active)"},
      {"smiles": "CNC(=O)/C=C(\\C)OP(=O)(OC)OC", "outcome": "inactive"}
    ]}
  ]
}
